Screens as filed in PubChem BioAssay.
FBW7 activator: activators of human E3 ligase FBW7; AID 1259310; Q969H0; normalized activity (activation), % at 26.1 µM; actives 0.13% (n = 650,000); AlphaScreen FBW7–phospho-cyclin E peptide binding, activator screen; in the data active = normalized activity above about 1.9%;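 also: purified mutant Fbw7 with reduced substrate affinity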
MITF inh: blocks human microphthalmia-associated transcription factor | AlphaScreen MITF homodimerization, bead proximity signal | inhibition, % at 2.6 µM | actives 0.91% (n = 650,000) | O75030; in the data active = inhibition above about 50%
TEAD-YAP block: TEAD-YAP interaction inhibition; HEK-TIYL cells, TEAD-Gal4/YAP UAS-luciferase luminescence; inhibition, % at 9.12 µM; actives 1.4% (n = 640,000); AID 1259422; in the data active = inhibition above about 32%
GPR151 ag: activators of human GPR151; PathHunter beta-arrestin GPR151 cells, luminescence; Q8TDV0; activation, % at 11.2 µM; actives 1% (n = 650,000); AID 1508602; in the data active = activation above about 4.9%
Target sequence (Q8TDV0 whole entry, looked up): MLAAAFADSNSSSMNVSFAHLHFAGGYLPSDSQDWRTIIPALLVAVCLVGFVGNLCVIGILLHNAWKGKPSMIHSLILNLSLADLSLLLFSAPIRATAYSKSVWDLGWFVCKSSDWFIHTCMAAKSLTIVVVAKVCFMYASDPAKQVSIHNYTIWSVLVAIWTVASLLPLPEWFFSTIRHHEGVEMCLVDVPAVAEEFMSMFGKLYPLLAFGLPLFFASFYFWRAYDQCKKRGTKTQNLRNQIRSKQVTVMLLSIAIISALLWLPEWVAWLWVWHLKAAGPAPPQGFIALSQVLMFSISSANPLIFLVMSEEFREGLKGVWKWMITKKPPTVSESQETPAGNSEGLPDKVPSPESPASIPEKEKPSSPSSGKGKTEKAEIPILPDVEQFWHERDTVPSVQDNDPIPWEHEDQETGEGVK
Of the large screens only hits and unclear results are named; the others gave an inactive call. Hits are enriched below; roughly 3.5% of the tested compounds scored in any of these assays.

Cn1c2ccc(Br)cc2c2nnc(SCC(N)=O)nc21	none
CCN(CC)c1nc(Nc2ccc(N3CCOCC3)cc2)nc(Nc2nc3ccccc3n2C)n1	none
COc1cc(Nc2nc(Nc3ccc(N4CCOCC4)cc3)c3[nH]cnc3n2)cc(OC)c1OC	TEAD-YAP block 64
Cc1ccc(C(=O)C2C(c3cccs3)C(C#N)(C#N)C3C=Cc4ccccc4N23)cc1 (stereo unspecified)	TEAD-YAP block 43
CCn1c(Sc2ccc([N+](=O)[O-])cc2C=O)nnc1-c1ccco1	TEAD-YAP block 51
Cn1nc(C(C)(C)C)cc1C(=O)NCc1ccc2c(c1)CCO2	TEAD-YAP block 42.4
Cc1sc(NC(=O)CN(Cc2ccc(F)cc2)C(=O)c2ccccc2)c(C(N)=O)c1C	none
O=C(CN1CCC(c2ccncc2)CC1)Nc1nccs1	TEAD-YAP block 34.2
CCOC(=O)N1CCN(c2cc(Nc3ccc(OC)cc3)c3c4c(onc24)-c2ccccc2C3=O)CC1	none
CN(C)c1ccc(CN2CCN(CCO)CC2)cc1	MITF inh 77
COc1cccc(C2(O)CSC3=C(C#N)C(c4cccc(Cl)c4)CC(=O)N32)c1 (stereo unspecified)	TEAD-YAP block 67
CCN(CC)c1nc(Nc2ccc(-n3ccnc3)cc2)nc(NC2CC2)n1	none
Cc1cc(N/N=C/c2cc([N+](=O)[O-])ccc2O)nc(-c2ccccc2O)n1	TEAD-YAP block 77
CCOc1ccc(NC(=O)CSc2nc(N)c(C#N)cc2C#N)cc1	none
COc1ccc2nc(Nc3nc(-c4cccnc4)cs3)sc2c1	none
CCOC(=O)c1csc2c1CCC/C2=N\O	TEAD-YAP block 48
CN(CCC#N)S(=O)(=O)c1ccc2[nH]cc(C(=O)NC3CCCCCC3)c(=O)c2c1	none
Cc1ccc(N)cc1NC(=O)C(C)Sc1nnc(-c2cccnc2)n1-c1ccccc1 (stereo unspecified)	none
Cc1ccccc1NC(=O)/C(Cl)=C(\Cl)S(=O)(=O)C(C)C	TEAD-YAP block 52
O=C(O)COc1cc([N+](=O)[O-])cc2cccnc12	none
CSc1nnc(C(C)(C)C)c(=O)n1/N=C/c1ccccc1O	MITF inh 75.5
Nc1ccccc1-c1nc2ccccc2c(=O)o1	FBW7 activator 2.4
CC1=NN(c2ccc(Cl)cc2)C(=O)/C1=C\c1ccc([N+](=O)[O-])o1	none
c1ccc(-c2ccnc(Nc3ccc(-n4ccnn4)cc3)n2)cc1	none
CCCC(=O)C1=C(OC)CC(C)(C)C(C(=O)OC)C1=O (stereo unspecified)	none
COc1ccc(-c2cnc3ccc(N[C@H](CO)C(C)C)nn23)c(OC)c1	FBW7 activator 2.0
CC(C)(C)c1nnc(N/N=C/c2ccccc2O)[nH]c1=O	MITF inh 96.2, TEAD-YAP block 82.3
COc1ccccc1C(c1ccc(C)o1)c1ccc(C)o1	none
O=C(CCc1nnc(CCc2c[nH]c3ccccc23)o1)N1CCN(CC2CC2)CC1	none
COc1ccc(C(=O)c2ccc(Cl)c([N+](=O)[O-])c2)cc1	TEAD-YAP block 62
COc1cc(C(=O)O)cc(Br)c1OCC#N	none
COc1cc(Nc2nc(-c3c(C)noc3C)nc3c2ncn3Cc2ccc(C(F)(F)F)cc2)cc(OC)c1OC	TEAD-YAP block 52
Nc1nc2cc3c(cc2cc1C(=O)Nc1ccccc1)OCO3	TEAD-YAP block 42.2
COc1ccc(Br)cc1/C=C/C(=O)c1cccc(NC(C)=O)c1	TEAD-YAP block 74.8
O=C1NC2(CCN(S(=O)(=O)c3cccs3)CC2)Oc2ccccc21	FBW7 activator 2.0
COc1cc(C(=O)Nc2ccc3c4c(cccc24)CC3)cc(OC)c1OC	TEAD-YAP block 53
CN(C(=O)c1cccc(S(=O)(=O)N2CCCCC2)c1)c1ccccc1	none
O=C(CCN1C(=O)c2ccc([N+](=O)[O-])cc2C1=O)Nc1cc(Cl)ccc1O	none
CCOC(=O)N1CCC(NS(=O)(=O)c2ccc3[nH]c4c(c3c2)CCCC4)CC1	TEAD-YAP block 57.0
COc1ccccc1N=c1oc2ccccc2cc1C(=O)Nc1ccc(Cl)cc1Cl	none
Cc1c(C(=O)NC2CCCCC2)sc2ncnc(N3CCN(c4ccccc4F)CC3)c12	none
CCn1c(/C=C/c2ccc(OC)cc2)nc2ccccc21	TEAD-YAP block 72.0
Cc1ccc(-n2c(N)c(C(=O)O)c3nc4ccccc4nc32)cc1C	none
CCCC(=O)NC(c1ccc(O)c(OCC)c1)c1cc([N+](=O)[O-])c2cccnc2c1O (stereo unspecified)	none
CC(C)n1cnc2c(NCc3nc4ccccc4[nH]3)nc(Nc3ccc4ncccc4c3)nc21	TEAD-YAP block 40
O=C(COc1ccc(Cl)cc1Cl)Nc1cccc(-c2cn3c(n2)SCC3)c1	TEAD-YAP block 69
Cc1cc(C)cc(Oc2nc3c(C)cccn3c(=O)c2/C=C(\C#N)C(=O)N2CCOCC2)c1	TEAD-YAP block 36.8
OCCC1CCCCN1c1ccnc2c(-c3ccc(F)cc3)cnn12 (stereo unspecified)	TEAD-YAP block 96.8
O=C(CSc1nc2ccccc2c(=O)n1Cc1ccco1)NCCc1ccccc1	none
CC(=O)NC(c1ccccc1F)c1ccc2cccnc2c1O (stereo unspecified)	TEAD-YAP block 84
Cc1ccc(-n2ncc3c(N4CCOCC4)ncnc32)cc1Cl	TEAD-YAP block 92.4
CC1CCN(S(=O)(=O)c2ccc(NC(=O)c3ccc(Br)o3)cc2)CC1	none
N#CC1(C#N)[C@H](c2ccccc2F)[C@@H](C(=O)c2ccccc2)N2c3ccc(F)cc3C=C[C@@H]21	none
COc1ccc(-n2ncc3c(Nc4cccc5c4CCCC5)ncnc32)cc1	TEAD-YAP block 47
O=C(NCc1cccnc1)c1ccc2nc(Nc3ncccn3)sc2c1	none
Cc1nc(C)n(-c2ccc(Nc3cc(-n4cc(C)c(Nc5ccccc5)n4)ccn3)cc2)n1	FBW7 activator 1.9
COc1ccc(C2Nc3ccccc3C(=O)N2c2ccc(C)cc2)cc1 (stereo unspecified)	none
Cc1c(Cl)cccc1NC(=O)c1ccccc1C(=O)O	none
Fc1ccc2nc(-c3nc4ccc(-c5ccncc5)cc4[nH]3)[nH]c2c1	FBW7 activator 2.6
O=C1CSc2ccc(C(=O)N3CCN(c4cccc(C(F)(F)F)c4)CC3)cc2N1	TEAD-YAP block 52.3
CCN(CC)C(=O)C1CCCN(c2ccc([N+](=O)[O-])cc2C=O)C1 (stereo unspecified)	none
COc1cccc(Cn2c(NCCO)nc3c2c(=O)n(C)c(=O)n3C)c1	TEAD-YAP block 39.5
O=C(NNc1ccc(C(F)(F)F)cc1[N+](=O)[O-])c1ccccc1	none
COc1ccc(/C=C2\C(=O)ON=C2C)cc1O	MITF inh 52
CCC1C(=O)NCCN1Cc1ccc2c(c1)CN(Cc1ccc(Cl)cc1)CCO2 (stereo unspecified)	none
COc1cccc(NC(=S)N/N=C/c2ccc(O)cc2)c1	TEAD-YAP block 60
CCOC(=O)CNC(=O)N1CCSc2ccccc21	none
Nc1ccc(-c2cn3c4c(sc3n2)CCCC4)cc1	none
COc1ccc(CCNC(=O)CN(c2ccc(Cl)cc2)S(C)(=O)=O)cc1OC	none
CC(C(=O)O/N=C(\N)c1ccccc1)c1ccc([N+](=O)[O-])cc1 (stereo unspecified)	none
